aSyn UTR inh – 5' untranslated region of α-synuclein, MLPCN primary screen. inhibition, % (tested at 7.5 µM). 0.82% of 300,000 active. AID 1813. alpha-synuclein 5'UTR reporter, inhibitor activity; in the data active = inhibition above about 60%;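 note: H4 neuroglioblastoma cells stably carrying SNCA 5'UTR luciferase fusion; 0% = DMSO wells and 100% = positive control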
Mdm2 MdmX PPI – human Mdm2/MdmX binding inhibition; O15151+Q00987; SaOS-2 split-luciferase Mdm2/MdmX complementation, luminescence; inhibition, % at 8 µM; 3% of 330,000 active; AID 485346;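 active = inhibition of at least 50% at 8 µM in the primary screen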
Target sequence (O15151 whole entry, looked up): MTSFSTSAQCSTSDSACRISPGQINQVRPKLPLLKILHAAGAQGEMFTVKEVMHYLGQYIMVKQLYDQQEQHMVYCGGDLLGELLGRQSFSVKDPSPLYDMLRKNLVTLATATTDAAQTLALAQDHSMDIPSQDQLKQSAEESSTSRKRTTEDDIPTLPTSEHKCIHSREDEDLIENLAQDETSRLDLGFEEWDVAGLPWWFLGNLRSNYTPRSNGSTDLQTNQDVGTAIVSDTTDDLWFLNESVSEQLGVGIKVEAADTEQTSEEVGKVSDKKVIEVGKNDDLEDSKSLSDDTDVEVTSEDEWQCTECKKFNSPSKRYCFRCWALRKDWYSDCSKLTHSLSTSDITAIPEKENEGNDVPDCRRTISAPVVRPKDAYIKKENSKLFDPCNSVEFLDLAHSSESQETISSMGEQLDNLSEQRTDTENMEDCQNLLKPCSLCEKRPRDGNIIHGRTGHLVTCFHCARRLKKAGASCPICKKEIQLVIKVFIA
Target sequence (Q00987 whole entry, looked up): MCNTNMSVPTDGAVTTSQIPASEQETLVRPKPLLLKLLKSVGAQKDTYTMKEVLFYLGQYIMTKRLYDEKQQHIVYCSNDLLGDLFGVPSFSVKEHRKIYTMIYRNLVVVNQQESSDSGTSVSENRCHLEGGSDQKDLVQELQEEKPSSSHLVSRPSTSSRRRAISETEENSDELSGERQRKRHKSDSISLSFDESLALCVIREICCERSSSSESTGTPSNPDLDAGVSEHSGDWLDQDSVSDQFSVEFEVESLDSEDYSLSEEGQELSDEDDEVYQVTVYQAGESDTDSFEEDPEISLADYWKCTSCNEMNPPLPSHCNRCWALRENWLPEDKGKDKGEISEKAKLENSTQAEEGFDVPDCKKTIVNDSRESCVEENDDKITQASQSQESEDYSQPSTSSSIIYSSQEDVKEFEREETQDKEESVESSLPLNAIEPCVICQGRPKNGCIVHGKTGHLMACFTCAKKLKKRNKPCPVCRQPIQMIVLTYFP
Jurkat NFkB inh – inhibitors of the PMA/ionomycin-induced NF-kB reporter in Jurkat cells. PMA/ionomycin-induced NF-kB luciferase reporter, luminescence. inhibition, % at 4 µM. 0.53% of 330,000 active. AID 435003; in the data active = inhibition above about 50%
Gli-Sufu antag – Gli-Sufu pathway antagonism | Sufu-KO-LIGHT fibroblasts, Gli luciferase reporter luminescence | inhibition, % at 5 µM | 0.74% of 340,000 active;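 active = inhibition above about 55%, limit read from the data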;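 note: 0% = DMSO-treated cells and 100% = wells with medium but no cells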
697 NFkB inh – inhibitors of the PMA/ionomycin-induced NF-kB reporter in 697 B cells. 697 B-cell NF-kB luciferase reporter, 16 h. inhibition, % at 4 µM. 0.33% of 330,000 active; in the data active = inhibition above about 35%
CSC inhib – cancer stem cell inhibition; AID 2717; cancer stem cell-like cells viability, luminescence; inhibition, % at 7.5 µM; 1.1% of 300,000 active; in the data active = inhibition above about 75%; tested in HMLE shEcad cells
Mdm2 MdmX conf – confirmation of human Mdm2/MdmX interaction inhibitors; shares compounds with Mdm2 MdmX PPI; inhibition, % at 8 µM; AID 489028; Mdm2-MdmX binding, luminescent assay; 55% of 10,000 active; in the data active = inhibition above about 40%
Full FLuc ctr – counter-screen for Mdm2/MdmX inhibitors: full-length luciferase; 77% of 6,200 active; inhibition, % at 8 µM; SaOS-2 full-length luciferase counterscreen, luminescence; shares compounds with Mdm2 MdmX PPI;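 active = mean inhibition at 8 µM reaching about 37%, which flags the compound as non-specific, limit read from the data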;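 note: p53-null SaOS-2 cells with luciferase driven by a doxycycline-inducible promoter; compound on cells about two nights before reading with doxycycline added after day one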
An asterisk follows results filed as active. Most compounds without a hit are left out; they make up all but 4.5% or so of the library.

Cc1csc(SCC(=O)NC2CCC(C)CC2)n1 (stereo not drawn) was read as aSyn UTR inh 1, Mdm2 MdmX PPI -10, Jurkat NFkB inh -8, Gli-Sufu antag -7, 697 NFkB inh 5 and CSC inhib -6.
CC(=O)N1CCN(C(=O)C(Cc2c[nH]c3ccccc23)NC(=O)c2ccccc2Cl)CC1 (stereo not drawn) was read as aSyn UTR inh 12, Mdm2 MdmX PPI 21, Jurkat NFkB inh -1, Gli-Sufu antag 1, 697 NFkB inh 11 and CSC inhib -6.
`CC(=O)Nc1ccc(S(=O)(=O)N2CCN(c3ccc(C)c(Cl)c3)CC2)cc1` gave aSyn UTR inh 21, Mdm2 MdmX PPI 19, Jurkat NFkB inh 9, Gli-Sufu antag 4, 697 NFkB inh -11 and CSC inhib 9.
CCN(CC)CCCN(C(=O)c1ccccc1F)c1nc(-c2ccc(OC)cc2)cs1 was read as aSyn UTR inh -8, Mdm2 MdmX PPI 50*, Jurkat NFkB inh -27, Gli-Sufu antag 34, 697 NFkB inh -27, CSC inhib 4, Mdm2 MdmX conf 42* and Full FLuc ctr 69*.
Cc1ccccc1CNC(=O)C1CCCN(c2nnc(C)c3c(C)n(-c4ccccc4)nc23)C1 (stereo not drawn) was read as aSyn UTR inh -7, Mdm2 MdmX PPI 33, Jurkat NFkB inh -13, Gli-Sufu antag 35, 697 NFkB inh -78 and CSC inhib 11.
Screening Cc1ccc(/C=N/Nc2cc(C)nc(N3CCOCC3)n2)cc1 returned aSyn UTR inh -17, Mdm2 MdmX PPI 17, Jurkat NFkB inh 4, Gli-Sufu antag 1, 697 NFkB inh -6 and CSC inhib -2.
For O=C(COC(=O)c1ccc(F)cc1F)NCc1ccc2c(c1)OCO2 the results were Mdm2 MdmX PPI -8, Jurkat NFkB inh -19, Gli-Sufu antag 7, 697 NFkB inh 7 and CSC inhib 6.
For O=C(Nc1nc2ccc(S(=O)(=O)N3CCCCC3)cc2s1)C1CCCO1 (stereo not drawn) the results were aSyn UTR inh 21, Mdm2 MdmX PPI 4, Jurkat NFkB inh -2, Gli-Sufu antag -19, 697 NFkB inh -21 and CSC inhib 9.
COc1cccc(-c2csc3ncnc(Sc4nnnn4C)c23)c1 was read as Mdm2 MdmX PPI 98*, Jurkat NFkB inh -6, Gli-Sufu antag 35, 697 NFkB inh -85, Mdm2 MdmX conf 80* and Full FLuc ctr 20.
For CC1CN(S(=O)(=O)c2cccc(C(=O)OC(C)C(=O)NC3CCCCC3C)c2)CC(C)O1 (stereo not drawn) the results were aSyn UTR inh -7, Mdm2 MdmX PPI 16, Jurkat NFkB inh 9, Gli-Sufu antag 0, 697 NFkB inh -27 and CSC inhib -6.
For O=C(NCCN1C(=O)S/C(=C\c2ccc(Cl)c([N+](=O)[O-])c2)C1=O)C1=COCCO1 the results were aSyn UTR inh -44, Mdm2 MdmX PPI 96*, Jurkat NFkB inh 4, Gli-Sufu antag 0, 697 NFkB inh -7, CSC inhib 52, Mdm2 MdmX conf 58* and Full FLuc ctr 57*.
`Cc1csc2c(NC3CCN(Cc4ccccc4)CC3)ncnc12` gave aSyn UTR inh 29, Mdm2 MdmX PPI 34, Jurkat NFkB inh 22, Gli-Sufu antag 8, 697 NFkB inh -31 and CSC inhib 1.
Screening Clc1ccc(CSc2nnc(-c3ccncc3)s2)cc1 returned aSyn UTR inh -22, Mdm2 MdmX PPI 16, Jurkat NFkB inh 5, Gli-Sufu antag -2, 697 NFkB inh 6 and CSC inhib 3.
`Cc1cccc(OCC(=O)NC(=S)Nc2ccccc2N2CCOCC2)c1C` gave aSyn UTR inh -17, Mdm2 MdmX PPI 73*, Jurkat NFkB inh -4, Gli-Sufu antag 2, 697 NFkB inh 5, CSC inhib 21 and Mdm2 MdmX conf 15.
For COc1cc([C@@H]2c3cc4c(cc3[C@@H](O)[C@H]3COC(=O)[C@H]23)OCO4)cc(OC)c1O[Si](C)(C)C(C)(C)C the results were aSyn UTR inh 24, Mdm2 MdmX PPI 71*, Jurkat NFkB inh 9, Gli-Sufu antag 0, 697 NFkB inh -1, CSC inhib 127*, Mdm2 MdmX conf 37 and Full FLuc ctr 81*.
`Cc1ccc(-c2nc3cnccn3c2Nc2ccc3c(c2)OCO3)o1` gave aSyn UTR inh 20, Mdm2 MdmX PPI 19, Jurkat NFkB inh -13, Gli-Sufu antag -3, 697 NFkB inh -44 and CSC inhib -4.
`NS(=O)(=O)c1ccc2nc(NC(=O)c3ccc4c(c3)OCCO4)sc2c1` gave aSyn UTR inh 6, Mdm2 MdmX PPI 76*, Jurkat NFkB inh 1, Gli-Sufu antag 0, 697 NFkB inh -2, CSC inhib 1 and Mdm2 MdmX conf 24.
Cc1ccc(-c2nn3c(-c4ccco4)nnc3c3ccccc23)cc1S(=O)(=O)NCC1CCCO1 (stereo not drawn) was read as aSyn UTR inh 37, Mdm2 MdmX PPI 53*, Jurkat NFkB inh 9, Gli-Sufu antag 29, 697 NFkB inh 13, CSC inhib -10, Mdm2 MdmX conf 39 and Full FLuc ctr 68*.
CCOc1cccc(/C=N/NC(=O)c2cc(C3CC3)[nH]n2)c1O was read as aSyn UTR inh 0, Mdm2 MdmX PPI 59*, Jurkat NFkB inh 13, Gli-Sufu antag 26, 697 NFkB inh -29, CSC inhib 128* and Mdm2 MdmX conf 26.
CCCCCc1nc2c(c(=O)c3ccccc3n2C)c(=O)n1Cc1ccc(OC)cc1 was read as aSyn UTR inh 6, Mdm2 MdmX PPI 51*, Jurkat NFkB inh 11, Gli-Sufu antag -2, 697 NFkB inh -8, CSC inhib 9 and Mdm2 MdmX conf 18.
`COc1cc(C(=O)NCC(=O)N2CCN(S(=O)(=O)c3cc(C)ccc3C)CC2)cc(OC)c1OC` gave aSyn UTR inh -75, Mdm2 MdmX PPI 53*, Jurkat NFkB inh 19, Gli-Sufu antag 8, 697 NFkB inh -24, CSC inhib 31, Mdm2 MdmX conf 52* and Full FLuc ctr 42*.
Screening COc1cc(C(=O)Nc2nc(C)c(Cc3ccc4c(c3)OCO4)s2)cc(OC)c1OC returned aSyn UTR inh -25, Mdm2 MdmX PPI 79*, Jurkat NFkB inh 47, Gli-Sufu antag 11, 697 NFkB inh -5, CSC inhib 56, Mdm2 MdmX conf 67* and Full FLuc ctr 76*.
Screening COc1ccc(-c2sc3cc(OC)c(OC)cc3c2C#CC(C)(C)O)cc1 returned Mdm2 MdmX PPI 46, Jurkat NFkB inh -32, Gli-Sufu antag -8, 697 NFkB inh -23 and CSC inhib 17.
`Cc1ccc(Cl)cc1N1CCN(C(=O)CN(c2ccccc2)S(=O)(=O)N(C)C)CC1` gave aSyn UTR inh 3, Mdm2 MdmX PPI 17, Jurkat NFkB inh -4, Gli-Sufu antag 23, 697 NFkB inh -21 and CSC inhib 7.
For Fc1ccc(Sc2nc(-c3ccccc3)nnc2C(F)(F)F)cc1 the results were aSyn UTR inh 0, Mdm2 MdmX PPI 78*, Jurkat NFkB inh 3, Gli-Sufu antag -7, 697 NFkB inh 23 and Mdm2 MdmX conf 18.

Source: PubChem
